Screening data: PubChem BioAssay, National Center for Advancing Translational Sciences (NCATS)
The list is not random: actives were taken first. Their share in the collection is about 10%.
IMPase cell inh: IMPase inhibition in cells. inhibition (IP1 accumulation), % at 46.1 µM. CHO-M1 cells, IP1 accumulation, HTRF TR-FRET ratio. AID 901. P97697. 120,000 tested, under 10 active; active = well fitted curve in the direction sought with a large enough effect in the signal ratio, not every such curve was filed as active; inconclusive = small, poorly fitted or top-dose-only effect, or a change in a side signal; inactive = no such curve, though single readings can be large or run the other way; the % refers to the signal ratio;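 note: cells stimulated with carbachol in lithium chloride buffer; plate controls were DMSO basal wells for no effect and reference inhibitor wells for full effect; higher means more IMPase inhibition seen as more IP1 and lower FRET ratio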
Target sequence (P97697 whole entry, looked up): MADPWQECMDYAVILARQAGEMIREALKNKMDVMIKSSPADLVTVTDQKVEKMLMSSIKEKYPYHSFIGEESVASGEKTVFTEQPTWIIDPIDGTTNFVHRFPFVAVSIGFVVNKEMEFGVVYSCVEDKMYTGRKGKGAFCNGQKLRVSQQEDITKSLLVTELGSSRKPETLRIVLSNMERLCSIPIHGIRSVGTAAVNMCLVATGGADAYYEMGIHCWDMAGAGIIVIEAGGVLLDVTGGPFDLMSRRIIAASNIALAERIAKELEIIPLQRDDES
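The IP-One HTRF competitive assay in carbachol-stimulated CHO-M1 cells quantifies cellular IP1. Compounds spanned up to 46 uM final, and activity is expressed as AC50 from concentration-response fits of the ratio and donor data.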
LMNA splice mod: modulators of lamin A splicing. HeLa LMNA splicing GFP/RFP minigene ratio, 48 h. 200,000 tested, 0.01% active. Potency, µM (doses to about 46.1 µM), without a hit: at the highest dose ratio change, negative = inhibition, hits mostly inhibitors; active = well fitted inhibition curve with a large enough effect in the signal ratio, with a control signal flat, not every such curve was filed as active; inconclusive = small, poorly fitted or top-dose-only effect, or effect the other way, or a change in a side signal; the % refers to the signal ratio; note: potency is the fitted concentration of half-maximal effect
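Read-out is the ratio of GFP to DsRed2 object intensity, acquired by 488 nm laser-scanning cytometry on HeLa lamin A-EGFP minigene reporter cells. Compound incubation 48 hrs at 37 °C in Opti-MEM with 2% FBS; DMSO 0.5% final.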
PNC assembly inh: blocks assembly of the perinucleolar compartment | AID 2417 | PC3M PTB-GFP, PNC prevalence imaging, 16 h; active compounds read low | 140,000 tested, 3.1% active | activity change (PNC), negative = inhibition, % at 10 µM;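 active = readout at or below -70, meaning at least 70% loss of cells showing the perinucleolar compartment, a nuclear body marking cancer cells; inconclusive = readout between -30 and a set limit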;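 note: plate controls were DMSO wells for no effect and camptothecin positive control wells for full effect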
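PC3M cells stably expressing PTB-GFP, 750–1000 cells/well, treated 16 h at 37 °C with compound (23 nl of library stock), in duplicate. After paraformaldehyde fixation and Hoechst stain, imaged at 20x; PNC prevalence scored by image analysis.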
HPGD block: inhibitors of human 15-hydroxyprostaglandin dehydrogenase (HPGD) | AID 894 | 150,000 tested, 4.3% active | P15428 | Potency, µM, for inactives: at the top dose activity change, negative = inhibition, hits mostly inhibitors | purified HPGD, NADH fluorescence kinetic, PGE2 substrate; note: potency is the fitted concentration of half-maximal effect
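NADH formation kinetics: reaction with 30 uM PGE2 and 1 mM NAD+ (final), 20 nM enzyme, Tris-HCl pH 8 with Tween 20, after 15 min compound preincubation at room temperature. Fluorescence change, last versus first of five reads.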
Luc counter: Kinase-Glo luciferase inhibition (counter-screen) | Kinase-Glo luciferase, ATP luminescence, 8 min | 200,000 tested, 0.28% active | Q27757 | Potency, µM (top dose mostly 38.3 µM), without a hit: at the top dose activity change, negative = inhibition, hits mostly inhibitors; active = well fitted inhibition curve with a large enough effect; inconclusive = small, poorly fitted or top-dose-only effect; note: potency is the fitted concentration of half-maximal effect; nearly all actives have a fitted effect of over 60% in size
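Light output from Kinase-Glo luciferase with luciferin and 10 uM ATP in 50 mM imidazole pH 7.2, KCl, MgCl2, Tween 20, BSA; compound pin-delivered, 8-min ambient incubation, then luminescence read.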
ALDH1A1 inh: ALDH1A1 (human) enzyme inhibition; P00352; Purified ALDH1A1, NADH fluorescence, propionaldehyde substrate; Potency, µM (titrated, usually from 75.3 µM), inactives show top-dose activity, negative = inhibition, usual class: inhibitors; 220,000 tested, 7.3% active;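 note: potency is the fitted concentration of half-maximal effect; plate controls were no enzyme wells and a reference inhibitor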
Target sequence (P00352 whole entry, looked up): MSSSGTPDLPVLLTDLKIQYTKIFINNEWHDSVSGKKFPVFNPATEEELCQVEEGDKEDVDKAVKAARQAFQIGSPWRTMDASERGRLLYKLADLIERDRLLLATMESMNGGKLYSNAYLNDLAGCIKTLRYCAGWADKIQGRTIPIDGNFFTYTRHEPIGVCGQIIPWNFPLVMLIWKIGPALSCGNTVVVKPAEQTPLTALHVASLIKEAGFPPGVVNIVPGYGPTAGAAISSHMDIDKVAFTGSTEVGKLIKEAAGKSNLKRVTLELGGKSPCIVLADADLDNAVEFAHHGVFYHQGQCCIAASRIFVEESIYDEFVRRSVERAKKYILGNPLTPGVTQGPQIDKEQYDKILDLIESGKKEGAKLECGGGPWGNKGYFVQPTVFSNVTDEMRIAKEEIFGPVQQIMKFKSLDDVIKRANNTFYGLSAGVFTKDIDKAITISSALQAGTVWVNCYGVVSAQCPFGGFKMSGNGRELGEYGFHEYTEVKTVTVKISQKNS
Active calls of the source: *; ? = inconclusive; . = not tested or not shown; [ ] = dose if it differs, or a comment. Unless noted, calls come from the whole dose curve; as a rule, active = well fitted inhibition curve with a large enough effect (not every such curve was filed as active); inconclusive = small, poorly fitted or top-dose-only effect, or another doubt; inactive = no such curve, though single readings can be large or run the other way. Unless noted, % is set by controls: 0 for no effect and ±100 for the full control effect.

SMILES	IMPase cell inh	LMNA splice mod	PNC assembly inh	HPGD block	Luc counter	ALDH1A1 inh
Cc1cnc(C(=O)Nc2ccc(C)c(S(=O)(=O)N(C)C)c2)cn1	5	?	0	-14%	-3%	?
COc1ccc(-n2c(Cc3cccn3C)nnc2SCC(=O)Nc2cccc(C)c2C)cc1	?	-8%	45	-11%	4%	14µM*
S=c1[nH]nc(-c2ccncc2)n1/N=C/C(Cl)=C\c1ccccc1	.	-12%[46 µM]	.	.	1%	-14%
CCN(CC)C(=O)C1CCCN(c2ccc([N+](=O)[O-])cc2/C=N/NC(=O)c2ccccc2)C1 (stereo not given)	.	1%	7	-11%	1%	28µM*
O=c1[nH]c2cc3c(cc2cc1C(c1nnnn1Cc1ccccc1)N1CCCc2ccccc21)OCO3 (stereo not given)	-4	4%	-119*	-3%	0%	15%
O=C(Cn1c(=O)n(Cc2ccco2)c(=O)c2cc(Cl)ccc21)NCC1CCCO1 (stereo not given)	12	-8%	?	1%	2%	25µM*
COc1cccc(-c2nccc(N(C)Cc3ccco3)n2)c1	.	0%	.	.	.	?
Cc1ccc(NC(=O)Cn2cc(C(=O)c3ccco3)c3ccccc32)cc1	.	8%[46 µM]	.	.	.	.
COCCNC(=O)CSc1ncnc2sccc12	-5	11%	-20	18µM*	0%	-3%
CCOCCO	.	.	.	-2%	.	?
C[C@@H](C[C@H](N)C(=O)O)C(=O)O	.	.	.	0%	-1%[7.66 µM]	5%
Cc1cccc2cc(C(c3nnnn3CC3CCCO3)N3CCCC4(CCCCC4)C3)c(=O)[nH]c12 (stereo not given)	-7	-8%	-3	-11%	2%	?
C/C(=N\OC(=O)c1c(-c2c(F)cccc2Cl)noc1C)c1nccs1	.	.	.	.	5%	?
Cc1nc(SCC(O)CCl)c([N+](=O)[O-])[nH]1 (stereo not given)	16	-2%	32	-5%	2%	14µM*
C/C(CC(=O)Nc1ccc(C)c(Cl)c1)=N\NC(=O)Cc1ccccc1	.	-8%	27	-14%	0%	?
O=C(c1cnccn1)N1CCC[C@@]2(CCN(Cc3cc(C(F)(F)F)cc(C(F)(F)F)c3)C2)C1	.	.	.	-8%	-3%	5%
O=C(Nc1ccc(OC(F)F)c(Cl)c1)Nc1ccc2c(c1)OCO2	-1	?	-87*	-7%	0%	0%
COc1cccc(-n2nnc3c(=O)n(CC(=O)N4CCCCC4)cnc32)c1	5	3%	4	?	2%	-3%
CN(C1CCCCC1)S(=O)(=O)c1ccc(NC(=S)NC(=O)c2cccs2)cc1	-8	?	-29	-13%	-1%	22µM*
CCOC(=O)N1CCC(NC(=O)c2ccc3c(=O)n4c(nc3c2)CCCC4)CC1	15	9%	-19	-6%	-1%	2µM*
COc1ccc(Cn2nnnc2C(c2cc(OC)ccc2OC)N2CCC(C(N)=O)CC2)cc1 (stereo not given)	2	?	11	-5%	-1%	14µM*
O=C(CSc1nnc(-c2ccco2)n1Cc1ccco1)NCc1ccccc1	2	-1%	-94*	-21%	22%	-10%
COc1ccc2c(c1OC)C(=O)OC2Nc1ncccc1C (stereo not given)	1	3%	35	-14%	1%	0%
O=C(NC(=S)Nc1cc(C(F)(F)F)ccc1N1CCOCC1)c1sc2ccccc2c1Cl	-9	-8%	18	-13%	2%	7.9µM*
CC1(C)Oc2ccc(C(=O)NN)cc2NC1=O	.	.	.	.	1%	1.6µM*
SMILES	IMPase cell inh	LMNA splice mod	PNC assembly inh	HPGD block	Luc counter	ALDH1A1 inh
C/C(=N/O)c1ccc2cc(Br)c3ccccc3c2c1	.	.	.	-3%	-3%[7.66 µM]	-9%[13.5 µM]
CCOC(=O)c1cc2c(nc1N)CC(C)(C)OC2	-9	-8%	4	?	1%	?
Cc1c(C(=O)N2CCC(C)CC2)c(S(=O)(=O)N2CCN(c3cccc(Cl)c3)CC2)c(C)n1C	.	6%[46 µM]	.	.	.	.
O=C(c1ccccc1)c1coc2c1C(=O)c1ccccc1C2=O	.	?	.	.	-2%	20µM*
CCc1c(C)sc(NC(=O)c2cc(CC(C)C)on2)c1C#N	4	-6%	4	-18%	17%	?
Cc1ccc(OCC(=O)Nc2ccc(S(=O)(=O)Nc3ncccn3)cc2)c(C(C)(C)C)c1	-10	.	.	.	.	.
Cc1[nH]n(C(N)=S)c(=O)c1N=Nc1ccc(S(=O)(=O)N2CCCCCC2)cc1	-1	8%	15	16µM*	-7%	11µM*
CCC(=O)Nc1ccc(S(=O)(=O)NCc2cccn2Cc2cccc(C)c2)cc1	.	-2%[46 µM]	.	.	.	.
O=C(CSc1nc2[nH]ncc2c(=O)n1-c1ccccc1)NCc1cccs1	.	.	.	.	-3%	?
Cc1cc(F)ccc1NCc1cc2c(cc1[N+](=O)[O-])OCO2	11[1.84 µM]	15%	7	-17%	5%	11µM*
O=C(c1ccccc1F)N1CCN(c2ccc([N+](=O)[O-])c(NCc3cccnc3)c2)CC1	.	.	.	.	.	7.9µM*
S=C(Nc1ccc(Nc2ccccc2)cc1)N1CCN(c2ncccn2)CC1	.	.	.	.	4%	13µM*
CCOC(=O)N1CCC(NC(=O)C2CCN(C(=O)c3cc4oc(C)cc4n3Cc3c(F)cccc3Cl)CC2)CC1	.	.	.	.	1%	20µM*
CCOC(=O)c1c(NC(=O)CSc2ncnc3ccccc23)sc(C)c1C	.	?	19	-15%	-3%	14µM*
C=CCNC(=O)c1ccc2c(=O)n(CCCN3CCCC3=O)c(=S)[nH]c2c1	.	.	.	.	-1%	3.2µM*
O=S(=O)(c1ccc(Cl)cc1)c1nc(-c2cccc(Br)c2)oc1NCc1ccccc1	-8	.	.	.	.	.
OCc1nc2ccccc2n1CC(O)Cn1ccc2ccccc21 (stereo not given)	9	?	18	-18%	-3%	22µM*
Cc1c(Cl)cccc1NC(=O)N1CCC(CN2CCCC2)CC1	.	7%[46 µM]	.	.	.	.
O=C(CCc1nc(-c2ccc(Cl)cc2)no1)NCC1CCCO1 (stereo not given)	.	?	.	.	-2%	35µM*
